# AMA1-RON2 inh – AMA1-RON2 (P. falciparum) interaction inhibition; AlphaScreen AMA1-biotinylated RON2 peptide binding; Potency, µM (highest dose often 58.2 µM), without a hit: at the top dose activity change, negative = inhibition, hits mostly inhibitors; actives 0.2% (n = 360,000); AID 720542; active = well fitted inhibition curve with a large enough effect; inconclusive = small, poorly fitted or top-dose-only effect; inactive = no such curve, though single readings can be large or run the other way;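 note: potency is the fitted concentration of half-maximal effect; 0% = vehicle wells and -100% = peptide control; nearly all actives have a fitted effect of over 45% in size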
#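 AMA1 (3D7) with his tag at 25 nM final met compounds first, then biotinylated RON2 peptide at 25 nM; detection used donor plus acceptor beads, 10 µg/mL apiece, read by AlphaScreen after 30 min at room temperature.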
# Shiga toxin inh – inhibitors of Shiga toxin in Vero cells; Vero cells, Shiga toxin protein synthesis inhibition reporter; inhibition, % at 38.7 µM; actives 9.2% (n = 290,000); AID 2315; in the data active = inhibition mostly above about 28%, no sharp cut-off; inactive = mostly below about 43%; note: 0% is about no effect
# Marburg entry inh – Marburg virus entry inhibition. Marburg virus pseudotyped entry inhibition, cell reporter. Potency, µM (titrated, usually from 37.8 µM), for the others: at the highest dose activity change, negative = inhibition, most hits filed as inhibitors. actives 1.8% (n = 300,000); calls by dose curve; tested in HEK293 cells; note: potency is the fitted concentration of half-maximal effect; % is set by controls: 0 for no effect and ±100 for the full control effect
# Lassa entry inh – Lassa virus entry inhibition; Lassa virus pseudotype entry inhibition, cell reporter; Potency, µM (series often up to 37.9 µM), inactives show at the highest dose activity change, negative = inhibition, most hits filed as inhibitors; actives 1.2% (n = 300,000); AID 540256; calls by dose curve; tested in HEK293 cells; note: potency is the fitted concentration of half-maximal effect; % is set by controls: 0 for no effect and ±100 for the full control effect; nearly all actives have a fitted effect of over 50% in size
# CHX counter – affects cycloheximide protein synthesis inhibition readout, counter-screen; cell reporter, cycloheximide protein synthesis inhibition counterscreen; actives 12% (n = 300,000); max response, %; in the data active = max response mostly above about 13%, no sharp cut-off; inactive = mostly below about 14%; note: read at 38.3 µM for the half of the compounds with a filed dose; 0% is about no effect
# The depositor's hits bear a star; ? = inconclusive; . = no result given; [ ] = remark or other dose. The entries come from a sample that favours hits as a whole.
SMILES,AMA1-RON2 inh,Shiga toxin inh,Marburg entry inh,Lassa entry inh,CHX counter
Cc1ccc2c(c1)-c1onc(C(=O)N3CCN(c4cc(C)ccc4C)CC3)c1CO2,.,.,.,-1.4%[46.1 µM],.
Oc1ccc(Cl)cc1CNc1ccc(Br)cn1,41.2%,110.6*,-2.6%,?,45.2*
CCOc1ccc2oc(=O)cc(CN3CCN(c4ccc(Cl)cc4)CC3)c2c1,.,.,-24.2%[46.1 µM],?,.
Cc1ccc(C(=O)Cc2nc3ccccc3[nH]2)cc1,71.5%,64.5*,17.6%[46.1 µM],.,35.8*
COC(=O)c1cc(OC)c(OC)c(OC)c1NC(=O)c1cc(=O)n(C)c(=O)n1C,.,.,21.6%[46.1 µM],-17.2%[46.1 µM],.
COc1ccc(/C(N)=N/OC(=O)CCc2ccccc2)cc1,4.7%,93.2*,-0.5%[46.1 µM],6.2%[46.1 µM],51.9*
CC(=O)c1cn(CC(=O)NCc2ccc3c(c2)OCO3)c2ccccc12,-6.8%,21.4,?,-14.3%,6.2
COc1cc(CC(=O)NCC2COc3ccccc3O2)cc(OC)c1OC (stereo not given),-4.3%,-3.9,19.3%[46.1 µM],-13.4%,0.1
COc1cc(C(=O)Nc2cccc(C)c2C)ccc1OCC(=O)N1CCOCC1,-5.4%,.,.,.,.
Nc1ccc2oc(-c3cccc(Br)c3)nc2c1,-10.8%,107.7,-12.0%,?,43.1*
O=C(c1ccc(-c2ccc([N+](=O)[O-])cc2Cl)o1)N1CCOCC1,-6.5%,56.9*,?,4.5%[46.1 µM],26.1*
O=C(Nc1cccc([N+](=O)[O-])c1)N1CCCc2ccccc21,-12.3%,74.4*,-0.3%[46.1 µM],9.5%[46.1 µM],48.3*
COc1ccc(OC)c(CCNC(=O)CCC(=O)N2CCOc3ccc(C)cc32)c1,-4.2%,-2.8,.,.,0.9
Cc1ccc2c(Cl)c(C(=O)NC3CC3)sc2c1,-4.4%,61.1*,.,.,47.1*
COCCNC(=O)CSc1nc(-c2ccccc2)cs1,4.8%,45.4*,24.4%,-0.6%,25.5*
COc1ccc(/C=C/c2nnc(NC(=O)COc3ccccc3)s2)cc1,22.2%,27.9,12.6%[46.1 µM],18.1%,-2.4
CC1Nc2ccccc2C(=O)N1NS(=O)(=O)c1ccccc1 (stereo not given),-1.5%,-6.4,?,?,-0.8
O=C(NC(=S)Nc1ccccc1[N+](=O)[O-])c1ccco1,4.9%,62.9,14.4%[46.1 µM],?,22.3*
Cc1cc(C(=O)N2CCc3ccccc32)n(-c2ccccc2)n1,-1.0%,-3.1,.,.,-1.1
O=C(CCC1CCCC1)NCc1cccs1,-7.6%,99.5,18.0%,4.3%,25.8*
CN1c2ccccc2C(C)(C)C12C=Nc1c(ccc3ccccc13)O2 (stereo not given),-8.1%,99.4*,-1.0%,1.8%,27.1*
CC(C)CNC(=O)C1=CC(c2ccc3c(c2)OCO3)=NS(=O)(=O)N1C,.,.,0.8%[46.1 µM],-15.8%[46.1 µM],.
Cc1cccc(OCc2nc(CC(=O)Nc3ccc(Cl)cc3)cs2)c1,.,.,6.6%[46.1 µM],-0.9%[46.1 µM],.
Cc1nn(-c2ccccc2)c(C)c1/C=N/NC(=O)c1ccccc1O,56.4%,38.2*,-1.7%,8.9%,41.7*
Cc1cccc(CN2CC34C=CC(CC3S2(=O)=O)O4)c1 (stereo not given),.,37.9,.,.,26.5
SMILES,AMA1-RON2 inh,Shiga toxin inh,Marburg entry inh,Lassa entry inh,CHX counter
COc1ccc(-n2c(-c3ccc(Br)cc3)c[n+]3c2CCc2ccccc2-3)cc1,-9.4%,1.4,11.6µM*,?,13.6*
O=C(Nc1ccc(F)cc1)Nc1cnccn1,-4.4%,17.2,?,2.9%[46.1 µM],13.3*
O=P1(NC2CCCCC2)OCC2(CO1)COP(=O)(NC1CCCCC1)OC2 (stereo not given),-3.7%,.,-17.7%[46.1 µM],-7.2%[46.1 µM],.
CCOc1ccc(NC(=S)c2ccc3ccccc3n2)cc1,6.3%,37.7*,.,.,23.8*
COc1ccccc1-c1cc(C(=O)NCc2ccco2)no1,-22.7%,30.3,-2.5%,0.3%,37.1*
COC(=O)c1ccc(NC(=O)c2cc3sccc3n2C)cc1,-16.0%,121.7*,0.0%,-10.4%,39.7*
O=C(NCc1c(F)cccc1F)c1cc(COc2c(F)cccc2F)on1,-18.0%,96.5*,-20.0%[46.1 µM],-17.7%[46.1 µM],26.3*
COc1ccc(NC(=O)Nc2ccc3[nH]ccc3c2)cc1,-0.4%,.,12.3%,-3.8%,.
O=C(Nc1ccc2[nH]ccc2c1)c1ccc(F)cc1,-5.3%,15.9,.,.,13.4*
Cc1ccc2nc(N(CCCN(C)C)C(=O)c3ccc4ncsc4c3)sc2c1,-2.6%,89.0*,?,?,40.6*
CCOc1ccc(CNC(=O)C2CCN(S(=O)(=O)N3CCCCC3)CC2)cc1,.,.,.,9.8%[46.1 µM],.
C[C@H](NC(C)(C)C)C(=O)c1cccc(Cl)c1,.,.,16.4%,.,.
O=C(O)c1cc2c(=O)c3ccccc3oc2nc1C(F)(F)F,-2.2%,-6.0,2.9%[46.1 µM],10.0%[46.1 µM],-3.8
CCN(CC)c1cc(C)c2cc(NC(=O)/C=C/c3ccccc3OC(C)C)ccc2n1,.,.,?,-15.7%[46.1 µM],.
Cc1csc(NC(=O)c2cc(C)on2)n1,-5.8%,.,.,.,.
COc1ccc(NC(=O)CCN2C(=O)C3C4CCC(C4)C3C2=O)cc1 (stereo not given),21.0%,38.2,-13.8%,-14.7%,17.1*
Cc1ccc(C2/C(=C(\O)c3cnn(-c4ccccc4)c3C)C(=O)C(=O)N2CCN(C)C)o1 (stereo not given),15.6%,-8.6,?,10.3%,-3.0
COc1ccc(CNC(=O)c2nn(-c3ccccc3C)nc2CO)cc1,.,.,1.5%[46.1 µM],-25.9%[46.1 µM],.
O=S(=O)(c1cc(O)ccc1O)c1cccc2c(S(=O)(=O)c3cc(O)ccc3O)cccc12,8.91µM*,.,.,.,.
C/C(=N\Nc1ccc(C(=O)O)cc1)c1nc2ccccc2n1C,.,-0.6,.,.,6.4
C(=N\C(/N=C/c1ccco1)c1ccco1)/c1ccco1,?,28.5,16.7%,16.2%,8.0
CC(C)c1nnc(NC(=O)CCS(=O)(=O)c2ccccc2)s1,-16.0%,43.6*,-9.4%[46.1 µM],0.3%,9.0
Cc1ccccc1CC(=O)N1CC(C)OC(C)C1 (stereo not given),3.3%,-7.0,.,.,-2.6
O=C(NC1CC(=O)N(c2ccc(F)cc2)C1)c1ccc2c(c1)OCO2 (stereo not given),.,.,.,15.0%[46.1 µM],.
O=C(O)c1cccc(CSc2nnc(Cc3ccccc3)o2)c1,20.8%,44.3*,2.7%,5.2%,14.7
SMILES,AMA1-RON2 inh,Shiga toxin inh,Marburg entry inh,Lassa entry inh,CHX counter
O=C(Nc1cccnc1)c1cnc2ccccc2n1,-0.8%,69.7*,?,?,12.7*
CCn1c(C)nc2cc(C(=O)N/N=C/c3ccc(O)cc3)ccc21,-9.6%[2.32 µM],11.3,?,?,-2.1
COC(=O)C/C=C/[C@@H](C)[C@@H](/C=N/OC[C@@H](O)COCc1ccco1)OC,.,.,-14.0%[14.2 µM],.,.
CCn1c2ccccc2c2cc(NC(=O)CNCc3ccccc3OC)ccc21,?,-8.4,5.62µM*,?,-3.9
CC(=O)OCCN1C(=O)c2c(C)nc3ccc(S(=O)(=O)N4CCOCC4)cc3c2C1=O,.,-2.4,.,.,-2.2
CC(OC(=O)C1CCN(S(=O)(=O)c2ccc3c(c2)OCCO3)CC1)C(=O)NC1(C#N)CCCCC1 (stereo not given),12.9%,.,.,.,.
COc1cc(Cl)ccc1OCc1cc(C(=O)NC(C)Cc2cccnc2)no1 (stereo not given),1.6%,53.2*,11.8%,?,48.4*
CCn1c(S[C@@H](C)C(=O)O)nc2sc3c(c2c1=O)CCC3,.,.,10.3%[46.1 µM],.,.
CC(C)C(c1nnnn1Cc1cccs1)N1CCN(C(=O)c2ccco2)CC1 (stereo not given),0.9%,-11.7,23.6%[46.1 µM],9.8%,1.5
